Calls of active or inactive are those of the source. The calls were made as follows: active = hit-call score of the fitted dose curve at least 0.9, where 1 is the maximum; inactive = score below 0.9.

A word on the AC50: it is the midpoint of the concentration-response curve, whichever way the signal moves.

Conditions in all cases: mRNA level, 48 h; actives raise or lower the signal
Read-out in test [1]: Tumor necrosis factor receptor superfamily member 6 (Homo sapiens) (UniProt P25445)
Kind of test: LTEA_HepaRG_FAS: Life Technologies and Expression Analysis (LTEA) Assay for Fas cell surface death receptor (FAS) using HepaRG (AID 2283447). The procedure, abridged: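 Differentiated HepaRG cells in serum-free induction medium were exposed 48 h to 8 half-log concentrations up to 100 uM in 0.5% DMSO, in duplicate. FAS mRNA was measured by qRT-PCR normalised to ACTB, GAPDH and POLR2A; bidirectional fit versus DMSO.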

Read-out in test [2]: Fatty acid synthase (Homo sapiens) (UniProt P49327)
As to the kind of experiment: LTEA_HepaRG_FASN: Life Technologies and Expression Analysis (LTEA) Assay for Fatty Acid Synthase (FASN) using HepaRG (AID 2283448).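 As to AC50: differentiated human HepaRG liver cells in serum-free induction medium.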 In a few lines: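 Cells were plated, cultured 48 h, switched to serum-free induction medium, then dosed in duplicate (max 100 uM, half-log dilutions, 0.5% DMSO) for 48 h. RNA was then isolated and FASN quantified by qRT-PCR.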

Read-out in test [3]: Cyclin D2 (CCND2), CCND2 (gene 894)
Kind of test: LTEA_HepaRG_CCND2: Life Technologies and Expression Analysis (LTEA) Assay for Cyclin D2 (CCND2) using HepaRG (AID 2283449).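 Also: CCND2 transcript measured by TaqMan qRT-PCR and normalised to three housekeeping genes.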 The procedure, abridged:
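HepaRG, 48 h dosing, 8-pt half-log curve from 100 uM, 0.5% DMSO; duplicate wells. Readout: CCND2 transcript by microfluidic qRT-PCR, housekeeping-normalised; bidirectional fit vs DMSO baseline.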

Read-out in test [4]: Cyclin Dependent Kinase Inhibitor 1A (CDKN1A), CDKN1A (gene 1026)
Kind of test: LTEA_HepaRG_CDKN1A: Life Technologies and Expression Analysis (LTEA) Assay for Cyclin Dependent Kinase Inhibitor 1A (CDKN1A) using HepaRG (AID 2283450). In a few lines:
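Expression quantified by Fluidigm qRT-PCR with ACTB, GAPDH and POLR2A normalization, fitted bidirectionally against 0.5% DMSO. Cells: HepaRG, plated 48 h then treated 48 h in serum-free induction medium, top concentration 100 uM with half-log dilutions.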

Read-out in test [5]: catalase (CAT), CAT (gene 847)
Kind of test: LTEA_HepaRG_CAT: Life Technologies and Expression Analysis (LTEA) Assay for catalase (CAT) using HepaRG (AID 2283452).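 As to AC50: TaqMan qRT-PCR signal normalized to ACTB GAPDH and POLR2A housekeeping genes.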 The procedure, abridged:
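HepaRG cells in serum-free induction medium, 0.5% DMSO vehicle, exposed 48 h in duplicate over 8 half-log concentrations from 100 uM. CAT mRNA measured by qRT-PCR, normalized to ACTB, GAPDH, POLR2A; bidirectional fit versus DMSO.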

Read-out in test [6]: flavin-containing dimethylaniline monooxygenases 3 (FMO3), FMO3 (gene 2328)
As to the kind of experiment: LTEA_HepaRG_FMO3: Life Technologies and Expression Analysis (LTEA) Assay for flavin-containing dimethylaniline monooxygenases 3 (FMO3) using HepaRG (AID 2283453).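 As to AC50: differentiated human HepaRG liver cells in serum-free induction medium; FMO3 transcript by TaqMan qRT-PCR normalized to ACTB GAPDH and POLR2A.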 In a few lines:
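FMO3 transcript quantified by TaqMan qRT-PCR against three housekeeping genes after 48 h chemical exposure of HepaRG cells. Eight-point half-log series, top 100 uM, 0.5% DMSO vehicle; phenobarbital 1mM induction control; up- or down-regulation fitted.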

Read-out in test [7]: CFLAR gene, CFLAR (gene 8837)
As to the kind of experiment: LTEA_HepaRG_CFLAR: Life Technologies and Expression Analysis (LTEA) Assay for CFLAR gene using HepaRG (AID 2283455). The procedure, abridged: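 qRT-PCR read-out (Fluidigm/TaqMan) of CFLAR mRNA, normalized to three housekeeping genes, in differentiated human HepaRG cells after 48 h chemical exposure; 8-point half-log series from 100 uM in 0.5% DMSO; bidirectional curve fitting versus DMSO.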

Read-out in test [8]: Cytochrome P450 (CYP1A1), CYP1A1 (gene 1543)
As to the kind of experiment: LTEA_HepaRG_CYP1A1: Life Technologies and Expression Analysis (LTEA) Assay for Cytochrome P450 (CYP1A1) using HepaRG (AID 2283454). The procedure, abridged:
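CYP1A1 transcript levels measured by Fluidigm qRT-PCR against three housekeeping genes, 48 h after chemical dosing of human HepaRG cells (highest concentration 100 uM, half-log steps, 0.5% DMSO vehicle). Gain or loss of signal fitted relative to DMSO.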

Read-out in test [9]: Cyclin D1 (CCND1), CCND1 (gene 595)
Kind of test: LTEA_HepaRG_CCND1: Life Technologies and Expression Analysis (LTEA) Assay for Cyclin D1 (CCND1) using HepaRG (AID 2283451).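 As to AC50: differentiated human HepaRG liver cells in serum-free induction medium; TaqMan qRT-PCR transcript level normalised to ACTB GAPDH and POLR2A housekeeping genes.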 In a few lines: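 Expression of CCND1 was quantified by qRT-PCR on Fluidigm arrays using ACTB, GAPDH and POLR2A as reference genes. HepaRG cultures, plated 48 h beforehand, were dosed for 48 h at up to 100 uM (half-log, 8 points) in 0.5% DMSO.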

Fatty acid synthase (Homo sapiens), sequence (P49327 whole entry, looked up): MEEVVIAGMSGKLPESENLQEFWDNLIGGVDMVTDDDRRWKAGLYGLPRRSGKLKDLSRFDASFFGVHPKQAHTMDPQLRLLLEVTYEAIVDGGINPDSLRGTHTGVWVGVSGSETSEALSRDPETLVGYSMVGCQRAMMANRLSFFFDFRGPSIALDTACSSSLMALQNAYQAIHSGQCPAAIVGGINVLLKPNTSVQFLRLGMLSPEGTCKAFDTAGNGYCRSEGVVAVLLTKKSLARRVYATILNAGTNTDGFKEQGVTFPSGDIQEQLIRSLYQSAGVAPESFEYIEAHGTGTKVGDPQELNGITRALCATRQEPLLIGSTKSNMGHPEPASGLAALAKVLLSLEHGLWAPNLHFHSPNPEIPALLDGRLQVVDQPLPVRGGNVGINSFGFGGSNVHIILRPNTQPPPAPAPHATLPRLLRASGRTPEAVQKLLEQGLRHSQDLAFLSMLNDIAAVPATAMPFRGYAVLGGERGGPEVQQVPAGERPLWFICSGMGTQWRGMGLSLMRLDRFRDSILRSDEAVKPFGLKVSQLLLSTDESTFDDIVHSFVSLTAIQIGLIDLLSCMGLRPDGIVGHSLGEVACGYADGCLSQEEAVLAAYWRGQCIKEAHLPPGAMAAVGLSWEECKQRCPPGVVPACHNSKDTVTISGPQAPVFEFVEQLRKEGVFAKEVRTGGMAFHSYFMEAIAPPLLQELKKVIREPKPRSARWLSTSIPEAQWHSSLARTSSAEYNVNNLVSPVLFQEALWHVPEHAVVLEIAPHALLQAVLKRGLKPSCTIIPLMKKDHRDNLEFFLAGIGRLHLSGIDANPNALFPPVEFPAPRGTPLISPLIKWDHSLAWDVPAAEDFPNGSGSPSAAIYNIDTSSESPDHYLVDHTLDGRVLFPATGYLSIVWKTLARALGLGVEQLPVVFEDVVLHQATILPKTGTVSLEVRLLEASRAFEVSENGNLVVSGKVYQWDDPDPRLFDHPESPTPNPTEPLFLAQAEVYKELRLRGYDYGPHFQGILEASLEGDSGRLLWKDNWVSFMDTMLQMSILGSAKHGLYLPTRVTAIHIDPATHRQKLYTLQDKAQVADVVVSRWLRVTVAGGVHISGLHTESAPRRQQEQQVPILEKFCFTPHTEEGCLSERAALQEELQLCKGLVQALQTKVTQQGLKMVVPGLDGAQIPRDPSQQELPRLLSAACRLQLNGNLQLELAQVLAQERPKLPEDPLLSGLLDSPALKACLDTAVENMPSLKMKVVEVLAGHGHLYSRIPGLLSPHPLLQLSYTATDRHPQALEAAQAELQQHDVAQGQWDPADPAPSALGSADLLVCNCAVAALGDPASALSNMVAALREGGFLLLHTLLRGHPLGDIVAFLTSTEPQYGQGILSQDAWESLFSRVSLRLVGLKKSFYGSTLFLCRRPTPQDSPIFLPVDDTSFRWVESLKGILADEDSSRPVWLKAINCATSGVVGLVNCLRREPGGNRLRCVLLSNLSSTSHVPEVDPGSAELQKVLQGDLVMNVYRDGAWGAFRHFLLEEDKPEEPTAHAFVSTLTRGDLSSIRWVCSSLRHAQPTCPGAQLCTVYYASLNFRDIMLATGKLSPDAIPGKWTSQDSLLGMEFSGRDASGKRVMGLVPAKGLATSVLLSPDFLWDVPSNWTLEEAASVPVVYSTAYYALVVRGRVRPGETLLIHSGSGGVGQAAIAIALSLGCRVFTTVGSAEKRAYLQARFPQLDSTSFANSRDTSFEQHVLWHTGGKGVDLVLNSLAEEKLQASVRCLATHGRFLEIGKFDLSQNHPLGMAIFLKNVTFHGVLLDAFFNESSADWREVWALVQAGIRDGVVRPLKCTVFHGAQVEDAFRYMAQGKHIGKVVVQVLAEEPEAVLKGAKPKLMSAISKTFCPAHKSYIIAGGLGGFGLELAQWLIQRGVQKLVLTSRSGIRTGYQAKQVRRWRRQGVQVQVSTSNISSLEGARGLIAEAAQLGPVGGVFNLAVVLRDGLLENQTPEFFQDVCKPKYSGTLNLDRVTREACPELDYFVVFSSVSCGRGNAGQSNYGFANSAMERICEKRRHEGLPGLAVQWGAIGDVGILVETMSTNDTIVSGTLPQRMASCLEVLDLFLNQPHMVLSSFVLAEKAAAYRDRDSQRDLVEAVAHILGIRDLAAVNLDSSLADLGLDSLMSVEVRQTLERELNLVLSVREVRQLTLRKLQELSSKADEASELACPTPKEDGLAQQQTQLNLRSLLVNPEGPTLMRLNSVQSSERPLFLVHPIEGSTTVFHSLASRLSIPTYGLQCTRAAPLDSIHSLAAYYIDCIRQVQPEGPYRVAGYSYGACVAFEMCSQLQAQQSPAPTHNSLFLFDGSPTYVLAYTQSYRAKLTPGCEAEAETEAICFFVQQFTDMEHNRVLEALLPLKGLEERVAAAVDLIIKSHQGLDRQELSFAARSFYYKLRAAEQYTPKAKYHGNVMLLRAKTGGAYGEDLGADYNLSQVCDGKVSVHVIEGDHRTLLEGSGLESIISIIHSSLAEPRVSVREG

In the case of `NC(=O)NN=Cc1ccc([N+](=O)[O-])o1`, the outcome in [1], in [4], in [5], in test [6] and in [7] was inactive. In addition, the values for the AC50 in test [2] and in test [3] were 50 µM (active) and 0.0722 µM (active), respectively.

As for `O=S(=O)(O)c1ccc(N=Nc2c(O)ccc3cc(S(=O)(=O)O)ccc23)cc1`, the call in test [1], in test [2], in test [3], in [4], in [5] and in [6] was inactive. In addition, the molecule was classed as inactive in test [7]. Moreover, the concentration at half-maximal activity (AC50) in test [8] was 50 µM (active).

On to `CCCCN1C(=O)[C@@H]([C@H](O)C2CCCCC2)NC(=O)C12CCN(Cc1ccc(Oc3ccc(C(=O)O)cc3)cc1)CC2`, for which the outcome in [1] and in test [4] was inactive. In addition, the AC50 in test [2] was 1.32 µM (active); in test [9], 50 µM (active); in test [5], 2.04 µM (active); in [6], 3.54 µM (active); in test [8], 2.16 µM (active); in test [7], 2.28 µM (active).

Take `OCCOCCOCCO`: the result in [1], in test [2], in test [3], in test [4], in test [5] and in test [6] was inactive. For the same molecule, the result in [7] was inactive.

In the case of `Cc1nccn1-c1ccc(Sc2cccc(C3(C(N)=O)CCOCC3)c2)cc1`, the outcome in [1] and in test [3] was inactive. In addition, the half-maximal activity concentration (AC50) in test [2] was 9.48 µM (active); in test [4], 12.3 µM (active); in test [5] it was 8.97 µM (active); in test [6], 9.6 µM (active); in test [7] it was 28.3 µM (active).

For `OCC(CO)(CO)CO`, the result in [1], in test [2], in test [4], in test [5], in test [6] and in test [7] was inactive.

Regarding `c1ccc(C(O[C@@H]2CCCN(CCc3ccc4c(c3)OCO4)C2)c2ccccc2)cc1`, the AC50 in test [1] was 50 µM (active); in test [2], 79.9 µM (active); in test [4], 77.7 µM (active); in [5], 69.7 µM (active); in [6], 70 µM (active); in test [8] it was 13.2 µM (active). Moreover, the outcome in test [3] and in test [7] was inactive.

`O=C(O)c1ccc2c(c1)nc(C(=O)NC1CCN(C3CC3)CC1)n2Cc1cc(-c2ccc(Cl)s2)on1`: the molecule was classed as inactive in test [1], in [2], in test [3], in test [4], in test [5] and in [6]. The call in test [7] was inactive.

As to `O=C(O)[C@H](O)[C@@H](O)C(=O)O`, the molecule was classed as inactive in test [1], in test [2], in test [3], in test [4], in [5] and in test [6]. In test [7], the molecule was called inactive.

On to `O=S1(=O)CCCO1`, for which the molecule was called inactive in test [1], in [2], in test [3], in test [4], in test [5] and in test [6]. Besides, the outcome in [8] and in [7] was inactive.

On to `CCCCCCOC(=O)CC(CC(=O)OCCCCCC)(OC(=O)CCC)C(=O)OCCCCCC`, for which the call in [1], in [2], in test [3], in test [4], in test [5] and in test [6] was inactive. Also, the molecule was classed as inactive in test [7].

Consider `O=C(O)c1cccc(C[C@@H]2COc3ccc(OCc4nc5cc(F)ccc5s4)cc3[C@@H]2O)c1`, for which the result in test [1], in test [3], in test [4], in test [6] and in test [7] was inactive. Besides, the AC50 in test [2] was 85.5 µM (active); in test [5] it was 50 µM (active); in [8] it was 33.4 µM (active).

`OCc1ccccc1`: the outcome in test [1], in test [2], in test [3], in test [4], in [9] and in [5] was inactive. The outcome in test [6] and in [7] was inactive.

In the case of `OC(Cn1cncn1)(Cn1cncn1)c1ccc(F)cc1F`, the molecule was called inactive in test [1], in test [2], in test [3], in test [4], in test [5] and in test [6]. In addition, in test [7], the result was inactive.

For the molecule `CCCCCOC(C)=O`, the molecule was called inactive in test [1], in test [2], in test [3], in test [4], in test [5] and in test [6]. For the same molecule, the result in test [8] and in test [7] was inactive.

For the molecule `Cc1ccc(S(=O)(=O)NC(=O)NN2CCCCCC2)cc1`, the outcome in test [1], in test [2], in test [3], in test [4], in test [5] and in [6] was inactive. In addition, the result in test [7] was inactive.

For the molecule `NC(=O)N(O)[C@@H]1COc2cc(OCc3ccccc3)ccc21`, the molecule was called inactive in test [1], in test [2], in [3], in test [4], in [5] and in test [6]. In test [7], the result was inactive.

`CC(C)CC(C)O` (stereo not drawn): the molecule was classed as inactive in test [1], in [2], in test [3], in test [4], in test [5] and in [6]. Also, in test [7], the result was inactive.

For the molecule `CCc1ccc(O)c(C(C)(C)C)c1`, the molecule was classed as inactive in test [1], in [2], in [4], in test [5], in test [6] and in [7].

The values above are taken from PubChem BioAssay (EPA / NIEHS).
